# Results reported in article PMC4336329 (PLoS ONE, 2015).
# About 14,000 (4.5%) of roughly 310,000 compounds showed an effect of 50% or more. The effect is printed as a negative number. The entries come from a sample that favours strong results as a whole.
# Biological target: human ether-à-go-go-related gene (hERG) potassium channel (human, UniProt Q12809)
# Assay: primary screen, population patch clamp on CHO cells stably expressing hERG; higher = less effect of the substance
# 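Also: peak tail current of the secondary pulse compared with the same well before compound.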
# Sequence of human ether-à-go-go-related gene (hERG) potassium channel (Q12809 whole entry, looked up): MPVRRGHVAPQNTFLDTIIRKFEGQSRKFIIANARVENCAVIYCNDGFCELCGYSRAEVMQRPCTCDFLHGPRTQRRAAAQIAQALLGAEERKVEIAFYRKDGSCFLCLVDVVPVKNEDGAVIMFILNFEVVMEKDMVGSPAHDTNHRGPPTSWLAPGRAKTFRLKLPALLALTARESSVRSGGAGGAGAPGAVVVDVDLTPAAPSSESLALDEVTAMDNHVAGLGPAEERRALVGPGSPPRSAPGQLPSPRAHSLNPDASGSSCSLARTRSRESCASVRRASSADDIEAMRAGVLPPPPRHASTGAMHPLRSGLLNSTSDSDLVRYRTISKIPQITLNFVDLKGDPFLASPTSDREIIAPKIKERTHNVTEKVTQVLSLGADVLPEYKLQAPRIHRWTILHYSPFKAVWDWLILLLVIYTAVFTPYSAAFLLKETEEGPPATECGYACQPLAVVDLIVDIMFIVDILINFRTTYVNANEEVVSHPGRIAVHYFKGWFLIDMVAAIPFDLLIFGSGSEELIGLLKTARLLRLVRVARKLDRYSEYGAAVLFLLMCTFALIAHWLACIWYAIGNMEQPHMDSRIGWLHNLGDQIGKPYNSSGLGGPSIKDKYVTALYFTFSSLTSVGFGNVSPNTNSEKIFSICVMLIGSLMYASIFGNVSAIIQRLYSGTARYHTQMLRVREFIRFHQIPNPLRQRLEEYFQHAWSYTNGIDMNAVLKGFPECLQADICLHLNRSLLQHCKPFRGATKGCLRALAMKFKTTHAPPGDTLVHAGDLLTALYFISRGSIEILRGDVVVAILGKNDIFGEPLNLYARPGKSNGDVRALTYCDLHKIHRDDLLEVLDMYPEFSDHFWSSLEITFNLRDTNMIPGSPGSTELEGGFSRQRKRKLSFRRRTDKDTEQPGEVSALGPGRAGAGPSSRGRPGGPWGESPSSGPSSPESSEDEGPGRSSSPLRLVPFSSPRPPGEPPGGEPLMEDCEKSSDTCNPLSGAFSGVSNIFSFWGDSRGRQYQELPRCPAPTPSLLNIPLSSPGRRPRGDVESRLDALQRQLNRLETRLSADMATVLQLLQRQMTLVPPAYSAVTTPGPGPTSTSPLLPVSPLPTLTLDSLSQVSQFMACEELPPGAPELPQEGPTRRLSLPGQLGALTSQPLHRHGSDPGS
row,Structure (SMILES),"hERG current change (%, negative = inhibition) at 10uM"
1,O=C(NCCN1CCCC1=O)C1CCC(=O)N(CCc2cccc(F)c2)C1 (stereo not shown),9.49%
2,O=S(=O)(Nc1nc2ccc(S(=O)(=O)N3CCCC3)cc2s1)c1ccc(F)cc1,-2.68%
3,Cc1ccc2nc3nc(NCC4CCCO4)c(C(=O)NC4CCCCC4)cc3c(=O)n2c1 (stereo not shown),-78.1%
4,CCN(C(=O)COC(=O)C1CCN(S(=O)(=O)c2cccs2)CC1)c1ccccc1,22%
5,O=C(NNS(=O)(=O)c1ccc(CCCl)cc1)C(O)(c1ccccc1)c1ccccc1,-55.9%
6,CCOC(=O)C(=CNc1cc(C)ccc1-n1cccc1)C(=O)OCC,2.05%
7,COc1ccccc1N1CCN(C(=O)CCC(=O)N2CCN(c3ccc(F)cc3)CC2)CC1,-17%
8,CC(Oc1ccccc1F)c1nnc(SCC(=O)NCc2ccc3c(c2)OCO3)o1 (stereo not shown),-32.1%
9,CS(=O)(=O)Nc1ccc(N2CCN(c3ccc(C(F)(F)F)cn3)CC2)nc1,-4.03%
10,COc1ccccc1NC(=O)c1ccc(Cl)c(S(=O)(=O)NCc2ccco2)c1,-37.7%
11,Cc1cc(C)n(-c2nc(NC(C)(C)C)nc(NC(C)(C)C)n2)n1,-6.46%
12,O=C(c1ccc(N2CCCCC2)c([N+](=O)[O-])c1)N1CCN(c2ccccn2)CC1,-66.8%
13,COc1cc(C2/C(=C(/O)c3ccccc3)C(=O)C(=O)N2c2ccccn2)ccc1O (stereo not shown),25.1%
14,O=C(Cn1cncn1)N/N=C/c1cccc(Cl)c1,16.3%
15,CC1CCN(c2ccc(C(=O)Nc3ccc4c(c3)OCO4)cc2[N+](=O)[O-])CC1,7.17%
16,Cc1ccc2c(c1)nnn2C1CCN(CC(=O)c2ccc(Cl)cc2)CC1,-45.9%
17,Cc1cccc2c1Sc1ccccc1CC2=O,0.0655%
18,O=C(c1ccc(CN2CCOCC2)cc1)N1CCC(Cc2ccccc2)CC1,-3.35%
19,CC(C)c1ccc(S(=O)(=O)N2CCN(C(=O)C3CCN(C(=O)c4ccc(F)cc4)CC3)CC2)cc1,-53.7%
20,O=C(/C=C/c1ccc(Cl)cc1)NCCCn1ccnc1,-55.8%
21,COC(=O)c1ccc(COc2ccc(CNCc3ccc(Cl)cc3)cc2)cc1,-0.414%
22,COc1cccc(CNC(=O)C2CCN(S(=O)(=O)N3CCC(C)CC3)CC2)c1,-3.44%

row,Structure (SMILES),"hERG current change (%, negative = inhibition) at 10uM"
1,CSCCC(NS(=O)(=O)c1ccc(C)cc1)C(=O)N1CCCC1 (stereo not shown),2%
2,CCOC(=O)c1nc(Nc2cc(Cl)ccc2OC)c2ccccc2n1,6.83%
3,Br.CN1CCc2cc(O)c(O)cc2C(c2ccccc2)C1 (stereo not shown),-13.6%
4,COc1ccc(N2CCN(C3CCCN(Cc4ccc(F)cc4Cl)C3)CC2)cc1 (stereo not shown),-35.2%
5,COc1ccc(C(CNC(=O)c2ccc(-c3cccc(C(F)(F)F)c3)o2)N2CCOCC2)cc1 (stereo not shown),-6.09%
6,Cc1c(Cl)cccc1NC(=O)C1COc2ccccc2O1 (stereo not shown),8.79%
7,CN(C)c1nc(N(C)C)nc(N(C#N)CCOc2ccccc2)n1,-4.58%
8,Cc1c(N=C/C=C2/N(C)c3ccccc3C2(C)C)c(=O)n(-c2ccccc2)n1C,-38.1%
9,COC(=O)CCC(=O)N1CCCC(N2CCN(c3cccc(C(F)(F)F)c3)CC2)C1 (stereo not shown),-35.8%
10,CCOc1ccc(CCNC(=O)C2CCN(c3nnc(-n4cccc4)s3)CC2)cc1,-0.834%
11,Cc1ccc(-c2nn3c(C)nnc3s2)cc1NCc1c(F)cccc1Cl,2.39%
12,O=C(Nc1nccs1)c1ccc(COc2ccccc2Br)o1,-6.85%
13,CSCC[C@H](NC(=O)COc1ccc(Cl)cc1)c1nc2ccccc2[nH]1,-56.5%
14,CNCC(=O)Nc1ccc(OC(F)(F)F)cc1.Cl,-3.92%
15,Cc1cc(NC(=O)Nc2cc(F)ccc2F)no1,17.7%
16,Cc1ccccc1NC(=O)NCC1CCN(C(=O)OC(C)(C)C)CC1,-19.6%
17,Cl.O=C(c1ccco1)N1CCN(CCOCCOc2cccc3ccccc23)CC1,-62.5%
18,COc1cc(NC(=S)NCCC(c2ccccc2)c2ccccc2)cc(OC)c1,3.35%
19,CC(C)CC(=O)CN1C(=O)C2(OCCO2)c2ccccc21,13.2%
20,CCCNC(=O)C1(CC2CC(c3ccccc3)=NO2)CCN(C(=O)c2ccccc2)CC1 (stereo not shown),-68.9%
21,CCC(=O)N1CCc2cc(S(=O)(=O)CCC(=O)NC3CCCCC3)ccc21,5.33%
22,CCOc1ccccc1OCC(=O)Nc1cc(S(=O)(=O)N2CCCCC2)ccc1OC,-16%

row,Structure (SMILES),"hERG current change (%, negative = inhibition) at 10uM"
1,Cc1cc(NC(=O)COC(=O)C(C)Oc2ccc(Cl)cc2Cl)no1 (stereo not shown),12.2%
2,CC(C)=CCN1CCN(Cc2ccc(Oc3ncccn3)cc2)CC1CCO (stereo not shown),9.1%
3,CCN1C(=O)C2(C(C(=O)c3ccc(C)o3)=C(O)C(=O)N2CCCN2CCOCC2)c2ccccc21 (stereo not shown),0.0517%
4,COc1ccc(CCNC(=O)C(C)n2nc(C)c3c(C)n(-c4ccc(C)cc4)nc3c2=O)c(OC)c1 (stereo not shown),-58.6%
5,COc1ccc(NC(=O)C(=O)NCCN2CCN(C(=O)c3ccc(C(C)(C)C)cc3)CC2)cc1,-2.54%
6,CCOc1ccc(CCNC(=O)COC(=O)c2ccc(C)c([N+](=O)[O-])c2)cc1OCC,-7.57%
7,O=C(CN1C(=O)CSc2ncccc21)Nc1cccc(Cl)c1,-25.4%
8,CCOc1ccccc1NC(=O)CSc1nnnn1Cc1ccccc1,-40.5%
9,CCN(Cc1ccccc1)S(=O)(=O)c1ccc(C(=O)N(CCCN(C)C)c2nc3ccc(F)cc3s2)cc1.Cl,-12.6%
10,O=C(NCC1CCCO1)c1ccc(COc2ccccc2)cc1 (stereo not shown),-56.3%
11,O=C(NCCN1CCCCC1)Nc1ccccc1,-23.2%
12,CCN(CC)CCN(C(=O)c1c(F)cccc1F)c1nc2cc(C)cc(C)c2s1.Cl,-11.1%
13,Cc1cc(Cl)c2oc(C(=O)N3CCN(C(=O)c4ccco4)CC3)c(C)c2c1,-53.9%
14,Cc1ccccc1-c1cc(C(=O)NCc2cccs2)n(CC2CC(c3cccnc3)=NO2)n1 (stereo not shown),-26.2%
15,CC(C)(CNC(=O)c1ccc(-c2cccc(C(F)(F)F)c2)o1)N1CCOCC1,-76.3%
16,COc1ccc(S(=O)(=O)n2nc(-c3cc(OC)c(OC)c(OC)c3)cc2N)cc1OC,-2.63%
17,CC(=O)c1ccc(N2C(=O)C3C4C=CC(CC4)C3C2=O)cc1 (stereo not shown),13.6%
18,CC(C)N(Cc1nnc(-c2ccc(Cl)cc2)o1)C(=O)c1cc2ccccc2o1,-40.1%
19,O=C(CCn1cccc1)NC1CCCc2ccccc21 (stereo not shown),4.95%
20,CC1(C)CC(=O)C=C(NCCO)C1,-0.4%
21,O=C(Nc1ccc2nsnc2c1)N1CCCCC1,22.2%
22,COc1ccc(N(C(=O)c2snc(C(N)=O)c2N)C(C(=O)NC2CCCC2)c2ccc(OC)c(OC)c2)cc1 (stereo not shown),10.9%

row,Structure (SMILES),"hERG current change (%, negative = inhibition) at 10uM"
1,CCOC(=O)N1CCN(S(=O)(=O)c2ccc(C(=O)N(CCCN(C)C)c3nc4ccc(Cl)cc4s3)cc2)CC1.Cl,-58.4%
2,Cc1nnc(NCCc2ccccc2)c2ccccc12,-18.1%
3,COc1cccc(CN(CC(=O)NCC2CCCO2)C(=O)CNS(=O)(=O)c2ccccc2)c1 (stereo not shown),7.52%
4,Cc1cc(C)c[n+](CC(=O)c2ccc(C)c([N+](=O)[O-])c2)c1.[Br-],-13.2%
5,COc1ccc(NC(=O)C(OC(=O)c2cnccn2)c2ccccc2)cc1Cl (stereo not shown),24.7%
6,COc1cccc(CN(CC(=O)NCc2ccco2)C(=O)CNS(=O)(=O)c2ccccc2)c1,-53.1%
7,CCCc1cc(C(=O)NC(C)C2CCCO2)cs1 (stereo not shown),7.72%
8,O=C(NCc1cc([N+](=O)[O-])ccc1O)c1cccc(NS(=O)(=O)c2ccccc2)c1,18.3%
9,CCOC(=O)c1cnc2c(cnn2C)c1NCCCN(C)C,-51.7%
10,Cc1cc(C)cc(C(=O)Nc2cccc(NC(=O)c3ccco3)c2)c1,-14.2%
11,CCCCN(C)CCNC(=O)CSCc1ccc(C)cc1.O=C(O)C(=O)O,-37.5%
12,O=C(Nc1ccnn1C1CCN(Cc2ccccc2OC(F)F)CC1)c1cccnc1,-12.3%
13,Cc1cc(O)c(N)c(C)c1Cl.Cl,-4.7%
14,NSc1nc(N)c2nc(-c3ccccc3)c(-c3ccccc3)nc2n1,4.96%
15,COCCC(=O)N1CCCC(C(=O)c2ccc3c4c(cccc24)CC3)C1 (stereo not shown),-17.8%
16,COc1ccc(CNC(=O)Cc2cccs2)cc1,15%
17,Cc1c(C(=O)NCCCN2CCOCC2)sc2nc(-c3ccc(F)cc3)cn12,-60.9%
18,CCOC(=O)c1cccc(NC(=O)CCn2cccc2)c1,-27.7%
19,COc1ccc(/C=N\NC(=O)c2ccc(F)cc2)cc1COc1ccccc1C(N)=O,-44.3%
